Results published in PubChem BioAssay (NCI).
This is part of a sample that, as a whole, favours compounds with a hit. Of some 79,000 tested, about 15% had one in any assay. Values without a mark were called inactive. Rule as the data show it: active = growth inhibition above about 70%; inactive = the rest. Where a SMILES comes first, the peptide text is derived from it. The star is where a group is joined. ONp = O=[N+]([O-])c1ccc(O*)cc1; Tos = Cc1ccc(S(=O)(=O)*)cc1

Test: NCI Yeast Anticancer Drug Screen. Data for the rad50 strain (AID 155);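 also: 0% = growth of vehicle-only cultures of the same strain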
Conditions: S. cerevisiae rad50 strain growth inhibition; at 50.0 µM; hits give high values
How it was run: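 Readout: growth inhibition relative to vehicle-treated cultures. Compound exposure was carried out in a genetically defined yeast strain deficient in DNA damage repair.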

Q: For `Cc1cc(=O)oc2nc(-c3ccccc3)[nH]c(=O)c12`, which growth inhibition is on record?
A: 0.3%

Q: With `O=C(Nc1cccc([N+](=O)[O-])c1)Nc1ccccc1F` as the compound, how does the growth inhibition read?
A: 11.7%

Q: With `COc1cc(C2c3c(cc(OC)c(O)c3OC)C=C(C(=O)O)C2CO)cc(OC)c1O` (stereo not given) as the compound, how does the growth inhibition read?
A: 9.05%

Q: With `Cc1cc(C(=O)O)ccc1C(=O)O` as the compound, how does the growth inhibition read?
A: -13.8%

Q: Which growth inhibition does the source give for `COc1ccc(CC2OCCC3c4ccccc4NC23)cc1OC` (stereo not given) here?
A: -3.2%

Q: For `CC(=O)C1=CCC2[C@H]3CC=C4C[C@H](O)CC[C@@]4(C)C3CC[C@@]12C` (stereo not given in full), which growth inhibition is on record?
A: 21.2%

Q: With `CC(=O)C(C)(C)O` as the compound, how does the growth inhibition read?
A: 45.4%

Q: With `CCc1nnc2n1N=C(c1ccc(-c3ccccc3)cc1)CS2` as the compound, how does the growth inhibition read?
A: 20.4%

Q: For `CC(C)CC(N)C(=O)NC(Cc1c[nH]c2ccccc12)C(N)=O` (stereo not given), which growth inhibition is on record?
A: -8.85%

Q: Which growth inhibition does the source give for `C=C1CCC2C(C)(CO)C(O)CCC2(C)C1CCC1=CCOC1=O` (stereo not given) here?
A: -22.4%

Q: With `Brc1ccccc1-c1nnc(-c2cccc3ccccc23)o1` as the compound, how does the growth inhibition read?
A: -20.9%

Q: With `O=C1c2ccc([N+](=O)[O-])cc2C(=O)N1CCBr` as the compound, how does the growth inhibition read?
A: 27.4%

Q: Which growth inhibition does the source give for `OCc1ccccc1CC(O)c1ccccc1` (stereo not given) here?
A: -23.7%

Q: Which growth inhibition does the source give for `O=C(Nc1ccc2ccccc2c1)C1CC1` here?
A: 0.2%

Q: For `C(=C/c1ccccc1)/CNCCNC/C=C/c1ccccc1`, which growth inhibition is on record?
A: 46.1%

Q: With `Cc1ccc(S(=O)(=O)NCC(=O)NCC(=O)Oc2ccc([N+](=O)[O-])cc2)cc1` (Tos-Gly-Gly-ONp) as the compound, how does the growth inhibition read?
A: 52.7%

Q: With `Cc1cn(C2CC(O)C(CO)O2)c(=O)nc1NC1CCCCCCCCCCC1` (stereo not given) as the compound, how does the growth inhibition read?
A: 1.25%

Q: Which growth inhibition does the source give for `O=C1c2cc3c(cc2CC12Cc1cc4c(cc1C2)CCC4)CCC3` here?
A: -14.6%

Q: For `C/C(CC(=O)Nc1ccc(Cc2ccc(Cl)cc2)cc1)=N/Nc1ccc([N+](=O)[O-])cc1[N+](=O)[O-]`, which growth inhibition is on record?
A: 28.1%

Q: For `CC1OC(O[C@@H]2OC=C(C=O)[C@@]3(O)CC[C@H](C)[C@@H]23)C(O)C(O)C1O` (stereo not given in full), which growth inhibition is on record?
A: 16.2%

Q: Which growth inhibition does the source give for `COc1cc2c3cc1Oc1c(O)c(OC)cc4c1C(Cc1ccc(O)c(c1)Oc1ccc(cc1)CC3N(C)CC2)N(C)CC4` (stereo not given) here?
A: -22.1%

Q: Which growth inhibition does the source give for `CCc1ccc(/C(C#N)=C/c2ccccc2Cl)cc1` here?
A: 21.9%

Q: For `Cc1cc(O)c(C=NC(=S)c2ccccc2)c(=O)o1`, which growth inhibition is on record?
A: -14.1%

Q: For `c1ccc2c(CN3CCCCC3)cccc2c1`, which growth inhibition is on record?
A: -6.1%

Q: Which growth inhibition does the source give for `O=C(CN1CCCCC1)NC(=O)N/N=C\c1ccco1` here?
A: 0.1%

Q: With `O=C(COCC(=O)N/N=C/c1ccc(O)cc1)N/N=C/c1ccc(O)cc1` as the compound, how does the growth inhibition read?
A: -10.4%

Q: With `Nc1ccc(S(=O)(=O)N/N=C/c2ccccc2)cc1` as the compound, how does the growth inhibition read?
A: 10.2%

Q: For `CCCNS(=O)(=O)c1nc2ccccc2s1`, which growth inhibition is on record?
A: -26%

Q: With `CC(O)CCCCC(O)CCC[C@H](O)[C@H]1CCC([C@H]2CCC([C@@H](O)CCCCCCCCCCCCC3=C[C@H](C)OC3=O)O2)O1` (stereo not given in full) as the compound, how does the growth inhibition read?
A: 40.9%

Q: With `Cc1cc(OCc2nnc3n2S(=O)(=O)c2ccccc2N3C)ccc1Cl` as the compound, how does the growth inhibition read?
A: 49.4%

Q: For `Cc1c(Cl)ccc2c1NC(=O)C2(O)C1Cc2ccccc2C1=O` (stereo not given), which growth inhibition is on record?
A: 44.5%

Q: With `C(=C\c1ccc2ccccc2c1)/c1ccc2ccccc2c1` as the compound, how does the growth inhibition read?
A: 6.75%

Q: Which growth inhibition does the source give for `CC(C)=NNC(=O)c1ccccc1CC(O)(c1ccccc1)c1ccccc1` here?
A: 22.1%

Q: For `CCOC(=O)Cc1nc(Cl)c2c(C)c(C)sc2n1`, which growth inhibition is on record?
A: 29.8%

Q: For `CN(C)CCCNc1ccc2nnn3c4ccc(O)cc4c(=O)c1c23`, which growth inhibition is on record?
A: -4.2%

Q: Which growth inhibition does the source give for `CCCCSc1nc(NCC)nc(NCC)n1` here?
A: 63.6%

Q: For `Nc1nc(N)c(N)c(Nc2ccc(Cl)cc2)n1`, which growth inhibition is on record?
A: 27.5%

Q: With `CCOc1ccc(NC(C)=O)c([N+](=O)[O-])c1` as the compound, how does the growth inhibition read?
A: -7.05%

Q: With `CCOC(=O)CCC(C(=O)OCC)C(C)C(=O)OCC` (stereo not given) as the compound, how does the growth inhibition read?
A: -25.4%

Q: For `CCOCCOC(=O)Nc1ccc(C)c(NC(=O)OCCOCC)c1`, which growth inhibition is on record?
A: -0.55%

Test: NCI Yeast Anticancer Drug Screen. Data for the mec2-1 strain (AID 157)
Conditions: S. cerevisiae mec2-1 strain, at 50.0 µM, hits give high values
How it was run: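 Growth inhibition is read against vehicle-treated controls after compound exposure of the mec2-1 yeast strain, which is defective in DNA damage repair or cell cycle control.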

Q: For `Cc1cc(=O)oc2nc(-c3ccccc3)[nH]c(=O)c12`, which growth inhibition is on record?
A: -10.2%

Q: With `O=C(Nc1cccc([N+](=O)[O-])c1)Nc1ccccc1F` as the compound, how does the growth inhibition read?
A: 10%

Q: With `COc1cc(C2c3c(cc(OC)c(O)c3OC)C=C(C(=O)O)C2CO)cc(OC)c1O` (stereo not given) as the compound, how does the growth inhibition read?
A: 5.35%

Q: Which growth inhibition does the source give for `Cc1cc(C(=O)O)ccc1C(=O)O` here?
A: -31.6%

Q: Which growth inhibition does the source give for `COc1ccc(CC2OCCC3c4ccccc4NC23)cc1OC` (stereo not given) here?
A: -3.5%

Q: With `CC(=O)C1=CCC2[C@H]3CC=C4C[C@H](O)CC[C@@]4(C)C3CC[C@@]12C` (stereo not given in full) as the compound, how does the growth inhibition read?
A: 55.2%

Q: For `CC(=O)C(C)(C)O`, which growth inhibition is on record?
A: -5.55%

Q: Which growth inhibition does the source give for `CCc1nnc2n1N=C(c1ccc(-c3ccccc3)cc1)CS2` here?
A: 28.3%

Q: Which growth inhibition does the source give for `CC(C)CC(N)C(=O)NC(Cc1c[nH]c2ccccc12)C(N)=O` (stereo not given) here?
A: 3.35%

Q: With `C=C1CCC2C(C)(CO)C(O)CCC2(C)C1CCC1=CCOC1=O` (stereo not given) as the compound, how does the growth inhibition read?
A: -17.6%

Q: With `Brc1ccccc1-c1nnc(-c2cccc3ccccc23)o1` as the compound, how does the growth inhibition read?
A: -59.9%

Q: With `O=C1c2ccc([N+](=O)[O-])cc2C(=O)N1CCBr` as the compound, how does the growth inhibition read?
A: -13.2%

Q: For `OCc1ccccc1CC(O)c1ccccc1` (stereo not given), which growth inhibition is on record?
A: -17.3%

Q: Which growth inhibition does the source give for `O=C(Nc1ccc2ccccc2c1)C1CC1` here?
A: -13.3%

Q: Which growth inhibition does the source give for `C(=C/c1ccccc1)/CNCCNC/C=C/c1ccccc1` here?
A: 22.6%

Q: With `Cc1ccc(S(=O)(=O)NCC(=O)NCC(=O)Oc2ccc([N+](=O)[O-])cc2)cc1` (Tos-Gly-Gly-ONp) as the compound, how does the growth inhibition read?
A: 13%

Q: For `Cc1cn(C2CC(O)C(CO)O2)c(=O)nc1NC1CCCCCCCCCCC1` (stereo not given), which growth inhibition is on record?
A: 5.7%

Q: For `O=C1c2cc3c(cc2CC12Cc1cc4c(cc1C2)CCC4)CCC3`, which growth inhibition is on record?
A: 1.4%

Q: With `C/C(CC(=O)Nc1ccc(Cc2ccc(Cl)cc2)cc1)=N/Nc1ccc([N+](=O)[O-])cc1[N+](=O)[O-]` as the compound, how does the growth inhibition read?
A: -0.25%

Q: For `CC1OC(O[C@@H]2OC=C(C=O)[C@@]3(O)CC[C@H](C)[C@@H]23)C(O)C(O)C1O` (stereo not given in full), which growth inhibition is on record?
A: -10.4%

Q: Which growth inhibition does the source give for `COc1cc2c3cc1Oc1c(O)c(OC)cc4c1C(Cc1ccc(O)c(c1)Oc1ccc(cc1)CC3N(C)CC2)N(C)CC4` (stereo not given) here?
A: -47.2%

Q: Which growth inhibition does the source give for `CCc1ccc(/C(C#N)=C/c2ccccc2Cl)cc1` here?
A: 40.5%

Q: For `Cc1cc(O)c(C=NC(=S)c2ccccc2)c(=O)o1`, which growth inhibition is on record?
A: -32%

Q: Which growth inhibition does the source give for `c1ccc2c(CN3CCCCC3)cccc2c1` here?
A: -19.1%

Q: With `O=C(CN1CCCCC1)NC(=O)N/N=C\c1ccco1` as the compound, how does the growth inhibition read?
A: 3%

Q: For `O=C(COCC(=O)N/N=C/c1ccc(O)cc1)N/N=C/c1ccc(O)cc1`, which growth inhibition is on record?
A: 22.2%

Q: For `Nc1ccc(S(=O)(=O)N/N=C/c2ccccc2)cc1`, which growth inhibition is on record?
A: -0.4%

Q: For `CCCNS(=O)(=O)c1nc2ccccc2s1`, which growth inhibition is on record?
A: -15.2%

Q: With `CC(O)CCCCC(O)CCC[C@H](O)[C@H]1CCC([C@H]2CCC([C@@H](O)CCCCCCCCCCCCC3=C[C@H](C)OC3=O)O2)O1` (stereo not given in full) as the compound, how does the growth inhibition read?
A: 29.1%

Q: With `Cc1cc(OCc2nnc3n2S(=O)(=O)c2ccccc2N3C)ccc1Cl` as the compound, how does the growth inhibition read?
A: 2%

Q: For `Cc1c(Cl)ccc2c1NC(=O)C2(O)C1Cc2ccccc2C1=O` (stereo not given), which growth inhibition is on record?
A: 21.1%

Q: Which growth inhibition does the source give for `C(=C\c1ccc2ccccc2c1)/c1ccc2ccccc2c1` here?
A: 25.6%

Q: Which growth inhibition does the source give for `CC(C)=NNC(=O)c1ccccc1CC(O)(c1ccccc1)c1ccccc1` here?
A: 5.25%

Q: With `CCOC(=O)Cc1nc(Cl)c2c(C)c(C)sc2n1` as the compound, how does the growth inhibition read?
A: 5.6%

Q: Which growth inhibition does the source give for `CN(C)CCCNc1ccc2nnn3c4ccc(O)cc4c(=O)c1c23` here?
A: 1.25%

Q: For `CCCCSc1nc(NCC)nc(NCC)n1`, which growth inhibition is on record?
A: 38.9%

Q: With `Nc1nc(N)c(N)c(Nc2ccc(Cl)cc2)n1` as the compound, how does the growth inhibition read?
A: 22.3%

Q: Which growth inhibition does the source give for `CCOc1ccc(NC(C)=O)c([N+](=O)[O-])c1` here?
A: -1.25%

Q: Which growth inhibition does the source give for `CCOC(=O)CCC(C(=O)OCC)C(C)C(=O)OCC` (stereo not given) here?
A: -19.1%

Q: Which growth inhibition does the source give for `CCOCCOC(=O)Nc1ccc(C)c(NC(=O)OCCOCC)c1` here?
A: -18.8%
